The source made the active and inactive calls.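 Rule for the calls: active = viability at the highest tested concentration below 50%; inactive = the rest.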
Experiment: cytotoxicity in ABCB6-expressing K562 cells, dose response, cytotoxicity control for ABCB6 inhibitor project, cell-based, CellTiter-Glo luminescence, PowderSet01 powders (AID 651656)
Settings: 18 h; series mostly up to 100 µM
For `CC(=O)Nc1ccc(NC(=O)c2nc(S(=O)(=O)Cc3cccc(C)c3)ncc2Cl)cc1`, the outcome was “inactive”.
With `CCc1ccc(NC(=O)c2nc(S(=O)(=O)Cc3ccccc3)ncc2Cl)cc1` the outcome was “inactive”.
With `CCOc1ccccc1NC(=O)c1nc(S(=O)(=O)Cc2cccc(C)c2)ncc1Cl` the outcome was “inactive”.
With `CC(=O)Nc1ccc(NC(=O)c2nc(S(=O)(=O)Cc3ccccc3)ncc2Cl)cc1` the outcome was “inactive”.
